Test results taken from PubChem BioAssay AID2284185 (EPA ToxCast).
The source made the active and inactive calls. Rule for the calls: active = hit-call score of the fitted dose curve at least 0.9, where 1 is the maximum; inactive = score below 0.9.

Each molecule was assayed against human Dopamine Receptor D4.2 Antagonism, DRD4 (gene 1815) (UniProt P21917) (assay: ERF_TW_GPCR_hDRD4: Eurofins (ERF) G Protein-Coupled Receptor (GPCR) Radioligand Binding LeadHunter Assay for human Dopamine Receptor D4.2 Antagonism).
Sequence of human Dopamine Receptor D4.2 Antagonism, DRD4 (gene 1815) (P21917 whole entry, looked up): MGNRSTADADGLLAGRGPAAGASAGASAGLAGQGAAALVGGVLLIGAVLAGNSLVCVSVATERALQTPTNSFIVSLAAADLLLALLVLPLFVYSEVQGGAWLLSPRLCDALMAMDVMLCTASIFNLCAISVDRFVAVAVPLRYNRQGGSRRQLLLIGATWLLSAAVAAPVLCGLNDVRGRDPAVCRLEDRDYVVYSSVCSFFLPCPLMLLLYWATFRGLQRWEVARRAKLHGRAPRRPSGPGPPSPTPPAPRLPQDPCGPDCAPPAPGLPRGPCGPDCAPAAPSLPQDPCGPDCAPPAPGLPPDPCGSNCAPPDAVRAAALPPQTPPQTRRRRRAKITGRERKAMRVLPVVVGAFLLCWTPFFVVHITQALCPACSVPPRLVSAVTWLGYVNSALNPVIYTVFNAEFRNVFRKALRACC
Method: ERF_TW_GPCR_hDRD4 is a biochemical, single-readout assay that uses extracted gene-proteins in a cell-free assay. Measurements were taken 2 hour after chemical dosing in a 96-well plate. See D4.2 Human Dopamine GPCR Binding (Antagonist Radioligand) Assay, Panlabs.ERF_TW_GPCR_hDRD4 is an assay component calculated from the ERF_TW_GPCR_hDRD4 assay. It is designed to measure radioligand binding using a type of binding reporter as detected by scintillation counting with radiometry technology.Data from the assay component ERF_TW_GPCR_hDRD4 was analyzed at the assay endpoint, ERF_TW_GPCR_hDRD4, in the positive analysis fitting direction relative to DMSO as the negative control and baseline of activity. Using a type of binding reporter, loss-of-signal activity can be used to understand changes in binding as they relate to gene DRD4. To generalize the intended target to other relatable targets, this assay endpoint is annotated to the gpcr intended target family, where the subfamily is dopamine.
Human recombiant cells are prepared in Tris-HCl buffer pH 7.4. A 24 ug aliquot is incubated with 0.5 nM [3H] Spiperone for 2 hours at 25C. Non-specific binding is estimated in the presence of 10 uM Haloperidol.
`O=C(/C=C/c1ccc(O)cc1)CC(=O)/C=C/c1ccc(O)cc1` was tested, and the AC50 was 1120 nM (active).
